Measurements from ChEMBL document CHEMBL1961873, “Compounds: GSK PKIS; Assays: Nanosyn kinase panel” (2012).

Legend:
[1] = target: Tyrosine-protein kinase receptor UFO (Homo sapiens) (UniProt P30530); details: at 1 µM
[2] = target: Tyrosine-protein kinase Blk (Homo sapiens) (UniProt P51451); details: at 0.1 µM
[3] = target: Tyrosine-protein kinase Blk (Homo sapiens) (UniProt P51451); details: at 1 µM
[4] = target: T1, Cytoplasmic tyrosine-protein kinase BMX (Homo sapiens) (UniProt P51813); details: at 0.1 µM
T1 sequence (whole entry): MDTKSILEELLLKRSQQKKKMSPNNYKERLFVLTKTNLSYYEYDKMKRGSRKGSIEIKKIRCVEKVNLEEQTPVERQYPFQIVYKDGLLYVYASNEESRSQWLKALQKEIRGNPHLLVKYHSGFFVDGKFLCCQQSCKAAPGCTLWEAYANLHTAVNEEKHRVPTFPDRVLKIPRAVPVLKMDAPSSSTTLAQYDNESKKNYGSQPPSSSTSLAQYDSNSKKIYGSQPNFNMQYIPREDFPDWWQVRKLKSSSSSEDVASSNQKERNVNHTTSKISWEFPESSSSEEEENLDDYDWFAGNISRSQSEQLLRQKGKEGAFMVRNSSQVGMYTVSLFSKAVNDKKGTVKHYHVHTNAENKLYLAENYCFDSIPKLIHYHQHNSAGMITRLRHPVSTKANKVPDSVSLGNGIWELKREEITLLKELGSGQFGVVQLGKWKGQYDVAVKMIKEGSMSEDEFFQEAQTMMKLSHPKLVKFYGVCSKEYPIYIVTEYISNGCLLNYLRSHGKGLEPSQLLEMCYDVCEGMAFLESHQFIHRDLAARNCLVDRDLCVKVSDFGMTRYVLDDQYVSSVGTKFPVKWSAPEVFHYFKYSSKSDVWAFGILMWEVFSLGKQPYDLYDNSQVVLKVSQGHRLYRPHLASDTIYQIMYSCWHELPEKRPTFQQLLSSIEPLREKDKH

[5] = target: T1, Cytoplasmic tyrosine-protein kinase BMX (Homo sapiens); details: at 1 µM
[6] = target: Protein-tyrosine kinase 6 (Homo sapiens) (UniProt Q13882); details: at 0.1 µM
Protein-tyrosine kinase 6 (Homo sapiens), sequence (Q13882 whole entry, looked up): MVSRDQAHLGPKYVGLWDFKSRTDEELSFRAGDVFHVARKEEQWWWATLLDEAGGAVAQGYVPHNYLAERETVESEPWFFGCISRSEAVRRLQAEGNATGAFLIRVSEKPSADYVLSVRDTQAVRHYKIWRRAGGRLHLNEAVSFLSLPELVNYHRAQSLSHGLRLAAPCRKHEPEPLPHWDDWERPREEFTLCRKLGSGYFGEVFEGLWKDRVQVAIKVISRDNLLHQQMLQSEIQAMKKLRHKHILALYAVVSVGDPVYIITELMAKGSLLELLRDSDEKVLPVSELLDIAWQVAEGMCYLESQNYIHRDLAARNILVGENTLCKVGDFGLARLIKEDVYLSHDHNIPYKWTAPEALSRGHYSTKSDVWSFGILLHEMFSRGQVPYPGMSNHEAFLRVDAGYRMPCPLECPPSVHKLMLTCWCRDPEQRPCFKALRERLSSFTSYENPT

[7] = target: Protein-tyrosine kinase 6 (Homo sapiens) (UniProt Q13882); details: at 1 µM
[8] = target: Tyrosine-protein kinase BTK (Homo sapiens) (UniProt Q06187); details: at 0.1 µM
Tyrosine-protein kinase BTK (Homo sapiens), sequence (Q06187 whole entry): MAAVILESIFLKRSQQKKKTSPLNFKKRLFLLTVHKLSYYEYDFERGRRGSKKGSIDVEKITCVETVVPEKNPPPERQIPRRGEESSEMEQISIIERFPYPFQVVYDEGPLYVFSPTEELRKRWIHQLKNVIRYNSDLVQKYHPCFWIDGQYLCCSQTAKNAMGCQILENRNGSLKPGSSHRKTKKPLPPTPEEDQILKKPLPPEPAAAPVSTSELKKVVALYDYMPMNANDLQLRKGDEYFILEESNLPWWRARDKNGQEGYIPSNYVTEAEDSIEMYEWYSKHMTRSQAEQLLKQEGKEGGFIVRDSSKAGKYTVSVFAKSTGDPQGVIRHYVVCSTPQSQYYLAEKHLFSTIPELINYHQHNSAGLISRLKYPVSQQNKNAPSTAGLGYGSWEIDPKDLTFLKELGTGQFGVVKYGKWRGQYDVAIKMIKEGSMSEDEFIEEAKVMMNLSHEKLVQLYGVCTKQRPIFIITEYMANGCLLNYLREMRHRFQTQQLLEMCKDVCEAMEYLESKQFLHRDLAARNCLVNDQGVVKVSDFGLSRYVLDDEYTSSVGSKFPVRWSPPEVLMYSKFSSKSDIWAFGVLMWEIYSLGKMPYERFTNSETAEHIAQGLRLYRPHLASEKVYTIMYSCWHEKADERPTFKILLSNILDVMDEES

[9] = target: Tyrosine-protein kinase BTK (Homo sapiens) (UniProt Q06187); details: at 1 µM
[10] = target: Tyrosine-protein kinase CSK (Homo sapiens) (UniProt P41240); details: at 0.1 µM
[11] = target: Tyrosine-protein kinase CSK (Homo sapiens) (UniProt P41240); details: at 1 µM
[12] = target: T2, Discoidin domain-containing receptor 2 (Homo sapiens) (UniProt Q16832); details: at 0.1 µM
T2 sequence (whole entry): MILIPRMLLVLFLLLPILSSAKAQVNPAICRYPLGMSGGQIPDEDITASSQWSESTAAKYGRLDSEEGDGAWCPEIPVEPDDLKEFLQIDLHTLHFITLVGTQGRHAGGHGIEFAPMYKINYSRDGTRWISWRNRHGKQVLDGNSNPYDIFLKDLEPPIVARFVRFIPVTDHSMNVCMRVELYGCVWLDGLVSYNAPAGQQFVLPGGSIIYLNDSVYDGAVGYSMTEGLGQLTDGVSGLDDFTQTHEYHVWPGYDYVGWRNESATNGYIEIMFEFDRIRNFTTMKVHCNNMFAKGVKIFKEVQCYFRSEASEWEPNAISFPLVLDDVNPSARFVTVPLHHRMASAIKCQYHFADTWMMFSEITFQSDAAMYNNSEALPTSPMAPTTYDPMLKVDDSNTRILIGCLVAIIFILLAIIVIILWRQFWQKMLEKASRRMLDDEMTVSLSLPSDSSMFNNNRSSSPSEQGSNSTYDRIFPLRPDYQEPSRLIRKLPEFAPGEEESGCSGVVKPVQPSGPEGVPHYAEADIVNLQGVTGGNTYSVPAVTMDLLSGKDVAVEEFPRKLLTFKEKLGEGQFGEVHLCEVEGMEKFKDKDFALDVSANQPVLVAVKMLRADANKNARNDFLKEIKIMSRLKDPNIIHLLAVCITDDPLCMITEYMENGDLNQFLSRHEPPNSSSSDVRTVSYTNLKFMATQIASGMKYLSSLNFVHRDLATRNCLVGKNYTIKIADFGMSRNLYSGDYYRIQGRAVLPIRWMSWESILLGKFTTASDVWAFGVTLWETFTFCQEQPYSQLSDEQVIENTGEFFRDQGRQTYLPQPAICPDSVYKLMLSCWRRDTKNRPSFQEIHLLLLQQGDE

[13] = target: T2, Discoidin domain-containing receptor 2 (Homo sapiens); details: at 1 µM
[14] = target: Epidermal growth factor receptor (Homo sapiens) (UniProt P00533); details: at 0.1 µM
Epidermal growth factor receptor (Homo sapiens), sequence (P00533 whole entry): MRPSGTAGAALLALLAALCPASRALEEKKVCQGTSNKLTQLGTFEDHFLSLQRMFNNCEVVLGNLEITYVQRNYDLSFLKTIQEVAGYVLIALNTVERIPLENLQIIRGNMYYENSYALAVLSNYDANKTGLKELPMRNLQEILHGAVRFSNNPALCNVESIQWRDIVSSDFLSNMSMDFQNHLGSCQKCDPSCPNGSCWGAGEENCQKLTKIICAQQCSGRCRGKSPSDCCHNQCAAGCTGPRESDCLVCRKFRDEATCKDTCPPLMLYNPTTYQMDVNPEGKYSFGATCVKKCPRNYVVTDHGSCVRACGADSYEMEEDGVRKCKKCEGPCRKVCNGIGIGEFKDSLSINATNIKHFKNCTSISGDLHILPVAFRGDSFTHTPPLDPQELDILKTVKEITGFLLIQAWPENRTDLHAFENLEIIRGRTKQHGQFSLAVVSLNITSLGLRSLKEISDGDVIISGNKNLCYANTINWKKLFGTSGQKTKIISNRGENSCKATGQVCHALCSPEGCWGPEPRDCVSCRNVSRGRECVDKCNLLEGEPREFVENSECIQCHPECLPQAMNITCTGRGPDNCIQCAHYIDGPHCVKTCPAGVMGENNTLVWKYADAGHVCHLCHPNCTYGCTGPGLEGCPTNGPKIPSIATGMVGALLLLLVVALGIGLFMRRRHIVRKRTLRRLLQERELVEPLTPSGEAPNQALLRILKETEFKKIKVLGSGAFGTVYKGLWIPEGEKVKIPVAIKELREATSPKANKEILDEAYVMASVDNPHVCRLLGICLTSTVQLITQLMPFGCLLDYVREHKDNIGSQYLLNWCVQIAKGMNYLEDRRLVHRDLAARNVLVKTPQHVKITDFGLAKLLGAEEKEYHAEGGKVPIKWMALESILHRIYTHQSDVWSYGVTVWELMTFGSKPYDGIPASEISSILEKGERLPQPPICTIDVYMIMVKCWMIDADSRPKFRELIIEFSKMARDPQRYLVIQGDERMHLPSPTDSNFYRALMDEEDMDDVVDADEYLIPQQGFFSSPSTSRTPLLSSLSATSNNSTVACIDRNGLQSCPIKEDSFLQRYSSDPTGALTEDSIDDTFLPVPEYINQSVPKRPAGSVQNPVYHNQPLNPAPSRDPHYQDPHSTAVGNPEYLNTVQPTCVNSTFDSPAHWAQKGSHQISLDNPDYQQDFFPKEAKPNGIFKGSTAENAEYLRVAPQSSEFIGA

[15] = target: Epidermal growth factor receptor (Homo sapiens) (UniProt P00533); details: at 1 µM
[16] = tested on: Epidermal growth factor receptor (Homo sapiens), P00533 [L858R]; details: at 0.1 µM
Epidermal growth factor receptor (Homo sapiens), P00533 [L858R], sequence (P00533 whole entry L858R): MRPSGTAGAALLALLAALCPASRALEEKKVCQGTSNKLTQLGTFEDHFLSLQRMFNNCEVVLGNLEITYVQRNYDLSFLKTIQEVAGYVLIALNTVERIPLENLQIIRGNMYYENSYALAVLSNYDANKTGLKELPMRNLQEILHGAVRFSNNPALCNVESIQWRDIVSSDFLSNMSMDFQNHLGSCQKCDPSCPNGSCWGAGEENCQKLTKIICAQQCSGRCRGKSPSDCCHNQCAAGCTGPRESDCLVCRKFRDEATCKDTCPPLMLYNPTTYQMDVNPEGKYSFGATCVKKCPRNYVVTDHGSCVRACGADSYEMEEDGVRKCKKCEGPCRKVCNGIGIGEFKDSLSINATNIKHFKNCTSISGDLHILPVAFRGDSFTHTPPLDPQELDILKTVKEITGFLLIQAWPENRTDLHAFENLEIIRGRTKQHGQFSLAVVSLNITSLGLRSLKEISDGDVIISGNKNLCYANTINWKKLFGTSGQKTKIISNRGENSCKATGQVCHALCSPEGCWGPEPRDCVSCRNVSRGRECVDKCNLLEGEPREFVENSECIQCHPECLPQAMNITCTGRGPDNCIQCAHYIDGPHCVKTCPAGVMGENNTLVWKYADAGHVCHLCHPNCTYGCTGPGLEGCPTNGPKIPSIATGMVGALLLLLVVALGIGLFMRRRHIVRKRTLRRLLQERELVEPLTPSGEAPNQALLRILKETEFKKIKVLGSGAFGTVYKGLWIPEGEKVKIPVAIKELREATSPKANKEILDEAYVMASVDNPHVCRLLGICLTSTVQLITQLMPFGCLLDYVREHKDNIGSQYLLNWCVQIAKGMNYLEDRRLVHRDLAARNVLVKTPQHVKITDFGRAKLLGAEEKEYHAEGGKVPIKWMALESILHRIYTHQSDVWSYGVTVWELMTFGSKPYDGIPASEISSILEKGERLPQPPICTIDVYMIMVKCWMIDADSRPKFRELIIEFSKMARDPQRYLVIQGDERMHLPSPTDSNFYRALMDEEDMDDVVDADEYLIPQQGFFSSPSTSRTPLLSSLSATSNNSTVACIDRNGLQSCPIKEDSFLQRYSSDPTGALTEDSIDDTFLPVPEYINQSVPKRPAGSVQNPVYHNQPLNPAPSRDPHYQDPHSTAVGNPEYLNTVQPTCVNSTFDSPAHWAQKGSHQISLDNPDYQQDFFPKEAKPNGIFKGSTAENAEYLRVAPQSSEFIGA

[17] = tested on: Epidermal growth factor receptor (Homo sapiens), P00533 [L858R]; details: at 1 µM
[18] = tested on: Epidermal growth factor receptor (Homo sapiens), P00533 [L861Q]; details: at 0.1 µM
[19] = tested on: Epidermal growth factor receptor (Homo sapiens), P00533 [L861Q]; details: at 1 µM
[20] = tested on: Epidermal growth factor receptor (Homo sapiens), P00533 [T790M]; details: at 0.1 µM
Epidermal growth factor receptor (Homo sapiens), P00533 [T790M], sequence (P00533 whole entry T790M): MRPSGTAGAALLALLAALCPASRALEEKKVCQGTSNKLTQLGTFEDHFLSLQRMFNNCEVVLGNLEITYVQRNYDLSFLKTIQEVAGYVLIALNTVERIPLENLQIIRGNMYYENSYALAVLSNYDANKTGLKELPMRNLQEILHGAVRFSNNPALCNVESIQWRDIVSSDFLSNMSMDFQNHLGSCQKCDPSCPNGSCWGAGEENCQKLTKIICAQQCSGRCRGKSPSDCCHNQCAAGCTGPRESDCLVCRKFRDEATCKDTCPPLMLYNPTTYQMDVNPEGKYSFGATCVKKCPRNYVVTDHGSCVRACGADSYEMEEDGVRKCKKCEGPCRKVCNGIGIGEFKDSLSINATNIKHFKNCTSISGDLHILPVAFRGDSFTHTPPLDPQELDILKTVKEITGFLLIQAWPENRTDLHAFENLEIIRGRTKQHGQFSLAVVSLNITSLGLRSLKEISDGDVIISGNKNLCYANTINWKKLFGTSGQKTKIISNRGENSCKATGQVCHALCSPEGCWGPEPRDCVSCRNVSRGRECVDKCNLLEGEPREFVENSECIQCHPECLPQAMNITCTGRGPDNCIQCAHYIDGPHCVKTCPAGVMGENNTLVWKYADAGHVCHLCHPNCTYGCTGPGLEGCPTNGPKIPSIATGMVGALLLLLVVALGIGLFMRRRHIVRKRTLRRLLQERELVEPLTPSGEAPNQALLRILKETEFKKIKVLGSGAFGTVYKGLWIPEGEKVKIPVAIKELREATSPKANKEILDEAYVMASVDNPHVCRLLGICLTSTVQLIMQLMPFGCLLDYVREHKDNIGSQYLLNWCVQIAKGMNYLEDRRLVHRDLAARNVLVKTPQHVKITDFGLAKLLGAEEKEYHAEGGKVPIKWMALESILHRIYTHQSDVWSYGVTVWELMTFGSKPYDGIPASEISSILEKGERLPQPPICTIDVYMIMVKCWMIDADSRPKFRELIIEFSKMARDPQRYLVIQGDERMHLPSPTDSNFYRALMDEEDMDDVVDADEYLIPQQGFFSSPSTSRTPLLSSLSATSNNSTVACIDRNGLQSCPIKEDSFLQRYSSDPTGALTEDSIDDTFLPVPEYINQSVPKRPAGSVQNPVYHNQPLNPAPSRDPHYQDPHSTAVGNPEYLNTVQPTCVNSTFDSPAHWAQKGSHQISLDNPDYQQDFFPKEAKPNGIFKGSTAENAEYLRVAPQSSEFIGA

Structure (SMILES) | inhibition [1] [%] | inhibition [2] [%] | inhibition [3] [%] | inhibition [4] [%] | inhibition [5] [%] | inhibition [6] [%] | inhibition [7] [%] | inhibition [8] [%] | inhibition [9] [%] | inhibition [10] [%] | inhibition [11] [%] | inhibition [12] [%] | inhibition [13] [%] | inhibition [14] [%] | inhibition [15] [%] | inhibition [16] [%] | inhibition [17] [%] | inhibition [18] [%] | inhibition [19] [%] | inhibition [20] [%]
Cc1ccc2c(-c3ccnc(Nc4cccc(C(F)(F)F)c4)n3)c(-c3ccccc3)nn2n1 | -3.9 | 12.4 | 68.1 | 7.21 | 38.2 | 15.5 | 70.9 | 0.51 | 5.18 | 4.63 | 11.4 | 6.32 | 47.4 | 28.9 | 70.3 | 82.3 | 94.8 | 48.2 | 88.2 | 10.9
COc1cccc(-n2nc(C)c3c(N/N=C(\C)c4ccncc4)ncnc32)c1 | 0.56 | -0.21 | 1.02 | 1.51 | 3.74 | -1.24 | -0.15 | 0.11 | -0.4 | -0.83 | 0.42 | 0.8 | 0.38 | 1.03 | 2.43 | -0.3 | 1.45 | -0.04 | 0.7 | -1.78
CCS(=O)(=O)c1ccc(OC)c(Nc2nccc(N(C)c3ccc4c(C)n[nH]c4c3)n2)c1 | -3.9 | 15.4 | 67.5 | 3.66 | 23.2 | 18.8 | 79.3 | 2.21 | 27.1 | 1.43 | 15.2 | -0.23 | -2.28 | 7.37 | 35.2 | 7.56 | 43.1 | 7.97 | 31.4 | 4.42
C[C@@H](Oc1cc(-n2cnc3ccc(OC[C@@H](O)CO)cc32)sc1C(N)=O)c1ccccc1Cl | 3.2 | -0.24 | 3.09 | 4.05 | 0.31 |  | -0.38 | -0.29 | -0.5 | -0.73 | -0.52 | 0.32 | 0.79 | -0.06 | 2.04 | -2.48 | 1.14 | -1.31 | -2.45 | -3.45
CC(C)c1ccc(Nc2nccc(-c3cnn4ncccc34)n2)cc1 | 0.39 | 1.48 | 4.76 |  | 5.9 | 3.47 | 6.47 | -1.04 | -0.53 | 4.27 | 6.02 | 1.04 | 0.75 | 4.49 | 6.88 | 3.51 | 7.83 | 4.16 | 6.18 | -0.27
CCCN1CCCC(c2ccc(Nc3nc(Nc4cc(F)ccc4C(N)=O)c4cc[nH]c4n3)c(OC)c2)C1 (configuration not stated) | 57.4 | 2.11 | 6.81 | 5.67 | 5.71 | 18.1 | 67.8 | 0.49 | -1.31 | 2.66 | 4.58 | 2.62 | 4.82 | 7.23 | 38 | 9.57 | 37.5 | 7.28 | 28.4 | 32
C[C@@H](Oc1cc(-n2cnc3ccc(OCC4CCN(C)CC4)cc32)sc1C(N)=O)c1ccccc1C(F)(F)F | 12.8 | 1.16 | 14.4 | -1.33 | -2.09 | -0.71 | -4.24 | 0.52 | -1.06 | -4.98 | -1.36 | -1.18 | -4.23 | 2.6 | 9.98 | 8.84 | 42.5 | -0.46 | 8.68 | -1.87
Cc1ccc(NC(=O)CC2CC2)cc1-c1ccc(C(=O)NCC2CC2)cc1 | -1.55 | 2.42 | 2.73 | 1.08 | 5.01 | 4.58 | 5.79 | 1.4 | 2.39 | 4.41 | 5.95 | 2.18 | 5.56 | 0.19 | 2.75 | 3.95 | 4.15 | 1.88 | 4.52 | 2.03
O=C1Nc2ccccc2/C1=C/Nc1ccc2[nH]c(=O)[nH]c2c1 |  | 7.96 | 33 | 5.38 | 7.7 | 4.56 | 8.06 | 0.87 | 4.29 | 6.52 | 9.18 | 5.46 | 8.62 | 4.63 | 7.94 | 3.53 | 6.79 | 4.1 | 6.47 | 3.08
COC(=O)Nc1nc2cc(Oc3ccc(NC(=O)Nc4cccc(Br)c4)cc3)ccc2[nH]1 | 9.52 | 3.1 | 2.8 | 2.76 | 1.32 | 3.81 | 4.63 | 1.15 | 0.55 | 7.57 | 3.27 | 98.2 | 93.7 | 1.74 | 3.19 | 5.58 | 5.33 | 3.01 | 4.1 | 2.15
